In test [1] the test system is Zika virus NS2B-NS3 protease (linked construct). Briefly: Primary screen NINDS Rhodamine qHTS for Zika virus inhibitors (AID 1347160). Also: nearly all actives have a fitted effect of over 55% in size. Also: potency is read from the fitted curve at half-maximal effect. In outline:
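Rhodamine110-peptide cleavage (1.5 µM substrate) by 25 nM linked NS2B-NS3 enzyme at pH 8.0 (Tris, Tween 20), after 15 min RT preincubation with compounds; 15-min fluorescence change normalized to controls and Hill-fitted.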
In general terms: Quantitative high-throughput screening tests each substance at several concentrations.

Test [2] in a line: OV-KATE Cancer Cell Toxicity qHTS against the NCATS CANVASS Library (AID 1347345). The procedure, abridged: (§1)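 Viability read-out: CellTiter-Glo luminescence after 72 h compound exposure at 37 °C/5% CO2. Cells plated at 1000/well, 4 h pre-incubation; 11-point titration. Bortezomib served as control.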
A short description of test [3]: UWB1.289 Cancer Cell Toxicity qHTS against the NCATS CANVASS Library (AID 1347347). Also: potency is read from the fitted curve at half-maximal effect; nearly all actives have a fitted effect of over 60% in size. The procedure, abridged: as §1
Test [4] in a line: OV-SAHO Cancer Cell Toxicity qHTS against the NCATS CANVASS Library (AID 1347348). Also: nearly all actives have a fitted effect of over 55% in size. Also: potency is read from the fitted curve at half-maximal effect. The procedure, abridged: as §1
The nature of test [5]: Panc-1005 Cancer Cell Toxicity qHTS against the NCATS CANVASS Library (AID 1347349). Also: nearly all actives have a fitted effect of over 60% in size. Also: potency is read from the fitted curve at half-maximal effect. The procedure, abridged:
as §1

Test [6] can be described thus: COV-362 Cancer Cell Toxicity qHTS against the NCATS CANVASS Library (AID 1347352). Also: potency is read from the fitted curve at half-maximal effect. The procedure, abridged: (§2)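 1000 cells/well, 4 h pre-incubation 37 °C/5% CO2; 11-pnt titration; 72 h; CellTiter-Glo 15 min RT, luminescence.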
Test [7] can be described thus: G06 Cancer Cell Toxicity qHTS against the NCATS CANVASS Library (AID 1347368). Also: nearly all actives have a fitted effect of over 60% in size. Also: potency is read from the fitted curve at half-maximal effect. The procedure, abridged: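 ATP luminescence (CellTiterGlo) readout of cytotoxicity. Canine G06 glioma cells, 500/well, 72 hr incubation at 37C with compounds; bortezomib titration served as control.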
Test [8] in a line: MCF7 Cancer Cell Toxicity qHTS against the NCATS CANVASS Library (AID 1347369). Also: potency is read from the fitted curve at half-maximal effect. In outline: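 Luminescent ATP signal (CellTiterGlo) served as the cytotoxicity read-out after MCF7 breast cancer cells had been incubated 72 hr at 37C with natural products in an 11-point titration.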
The nature of test [9]: qHTS for Antimalaria activity screened against the NCATS CANVASS Library (AID 1347380). Also: nearly all actives have a fitted effect of over 40% in size. Also: potency is read from the fitted curve at half-maximal effect. In outline: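 SYBR Green fluorescence (ex 485, em 535 nm) read after saponin/Triton lysis and 18 h further incubation; Dd2 asexual blood-stage parasites, 72 h compound exposure, 11-pt concentration series, 2.5% hematocrit, 0.3% parasitemia.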
Test [10] can be described thus: qHTS for inhibitors of ER calcium dysfunction: SERCaMP assay screened against the NCATS CANVASS Library (AID 1347393). Also: nearly all actives have a fitted effect of over 40% in size. Also: potency is read from the fitted curve at half-maximal effect. The procedure, abridged:
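qHTS in SH-SY5Y reporter cells: 16 h compound pretreatment, 4 h thapsigargin, then secreted Gaussia luciferase measured by luminescence.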

A short description of test [11]: UWB1.289-WTBRCA1 Cancer Cell Toxicity qHTS against the NCATS CANVASS Library (AID 1347354). Also: potency is read from the fitted curve at half-maximal effect. In outline: as §2

Inconclusive results are not listed. Calls of active or inactive are those of the source. Calls follow the shape of the dose curve; as a rule, active = well fitted curve in the direction sought with a large enough effect; inconclusive = small, poorly fitted or top-dose-only effect, or another doubt; inactive = no such curve, though single readings can be large; an effect the other way counts as inactive or inconclusive.

For the compound `CO[C@@]12c3c(C)cc(O)c4c(=O)occ(c34)C(=O)[C@@H]1[C@]13COC(=O)c4c(O)cc(C)c(c41)C(=O)[C@H]2[C@@H]3OC(C)=O`, the Potency was 3.11 µM (active) in test [1], 5.94 µM (active) in [3] and 0.0075 µM (active) in test [9]. In addition, the Potency result in test [2], in [4], in test [5], in [6], in test [7] and in test [8] was “inactive” throughout.
Take `COC1C(O)C(C)OC(OC2C(Oc3cccc4c(O)c5c(=O)oc6ccc(C)c7c(=O)oc(c34)c5c67)OC(C)C(O)C2O)C1O` (stereo unspecified): the Potency in test [5] is 16.8 µM (active); in test [7], 9.35 µM (active). Moreover, the Potency entry in [10] was “inactive”.
`CCCC[C@@H](C)/C=C1/CN2CCC[C@H]2[C@@](C)(O)[C@@H]1O`: the Potency entry in [2], in test [4], in [5], in test [6], in [11] and in [7] was “inactive” throughout. In addition, the Potency result in test [8] and in test [9] was “inactive” throughout.
Regarding `C=C(C)[C@H]1C(=O)c2c3c(cc4c5c(n1c24)[C@@]1(C)[C@@H](CC[C@H]2[C@](C)(/C=C/C=C(\C)C(=O)O)[C@@H](O)CC[C@@]21C)C5)C1=CC(C)(C)OC(C)(C)[C@H]1[C@@H]3O`, the Potency in [1] is 2.2 µM (active); in test [3], 11.8 µM (active); in [4], 11.8 µM (active); in test [5], 8.41 µM (active); in test [6], 21.1 µM (active); in test [11] it was 18.8 µM (active). In [9], the Potency is 7.47 µM (active). The Potency result in test [10] is “inactive”.
As to `CCC(=O)N[C@@H](C[C@H](C)C(Cl)(Cl)Cl)C(=O)N1C(=O)C=C(OC)[C@@H]1C[C@H](C)C(Cl)Cl`, the Potency result in test [2], in test [5], in [6], in [11], in test [7] and in [8] was “inactive” each time. In addition, in test [10], the Potency is 27.2 µM (active).
As to `CC[C@@H]1CN2CCC3(Nc4cccc(OC)c4C3=O)[C@@H]2C[C@@H]1/C(=C\OC)C(=O)OC` (stereo partly specified), the Potency entry in [1], in [2], in test [5], in test [6], in test [11] and in test [7] was “inactive” throughout. Moreover, the Potency entry in [8] is “inactive”. The Potency in test [10] is 12.2 µM (active).
Turning to `COC1=C(C2=C(OC)C(=O)c3cc4c(c(O)c3C2=O)C(=O)O[C@H](C)C4)C(=O)c2c(cc3c(c2O)C(=O)O[C@H](C)C3)C1=O`, the Potency in test [1] was 3.3 µM (active). The Potency result in test [2], in test [4], in test [6], in [11], in [7] and in [8] was “inactive” in each case. Moreover, the Potency result in test [9] and in test [10] was “inactive” in each case.
`C/C=C/[C@@H]1[C@H]2C[C@@H](C)CC[C@@H]2C(C)=C[C@H]1C(=O)c1c(O)c(-c2ccc(O)cc2)c[nH]c1=O`: the Potency in [1] is 22 µM (active); in [3], 21.1 µM (active); in test [4], 23.6 µM (active); in [10], 19.3 µM (active). For the same compound, the Potency entry in [8] was “inactive”.
`C/C=C1/CN2CC[C@@]34c5ccccc5N(C)[C@@H]3[C@@H]2C[C@@H]1[C@H]4C(=O)OC`: the Potency result in test [2], in [4], in test [6], in test [11], in [7] and in test [9] was “inactive” in each case. Moreover, in test [10], the Potency is 0.86 µM (active).
For the compound `CC[C@@H]1CN2CCc3c([nH]c4cccc(OC)c34)[C@@H]2C[C@@H]1/C(=C\OC)C(=O)OC`, the Potency entry in test [1] is “inactive”. Also, the Potency in test [4] is 14.9 µM (active); in [7] it was 23.5 µM (active); in test [10] it was 8.6 µM (active).
Take `C/C=C1/CN2C3CC1C1=CCC(=O)N4c5ccccc5[C@@]3(C[C@@H]2C2=C[C@H]3C5CC6N(CC[C@@]67c6ccccc6N(C2=O)[C@@H]37)C/C5=C/C)[C@H]14` (stereo partly specified): the Potency was 31.1 µM (active) in test [1], 14.9 µM (active) in test [5], 20.9 µM (active) in test [7] and 1.33 µM (active) in [9]. Also, in test [2], the Potency result is “inactive”.
For `C[C@]12CCC3[C@@H](CC[C@@H]4C[C@@H](O)CC[C@]34CO)[C@@]1(O)CC[C@@H]2C1=CC(=O)OC1` (stereo partly specified), the Potency is 1.18 µM (active) in test [3]; 2.36 µM (active) in test [4]; 1.88 µM (active) in test [6]; 1.87 µM (active) in test [7]; 1.17 µM (active) in test [8]. The Potency result in test [9] and in test [10] was “inactive” each time.
For the compound `CCCC[C@@H]1CC[C@H]2CCCC(CCCO)N12` (stereo partly specified), the Potency entry in [2], in test [4], in test [5], in [6], in test [11] and in test [7] was “inactive” each time. For the same compound, the Potency entry in test [8] was “inactive”. The Potency in test [9] is 0.0106 µM (active).
In the case of `O[C@H]1C=C[C@@]23CCN(Cc4cc5c(cc42)OCO5)[C@@H]3C1`, the Potency result in [2], in test [4], in [5], in test [6], in test [7] and in [8] was “inactive” throughout. The Potency result in test [10] was “inactive”. Besides, in test [3], the Potency is 11.8 µM (active).

Values taken from PubChem BioAssay (NCATS).
